Measured values reported in PMC5540273 (PLoS ONE, 2017).

tested on: FGFR1; settings: concentration: 1 μM, replicates: in singlicate; n = 1
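Further: KINOMEscan kinase panel screen.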

| SMILES | %Inh |
| --- | --- |
| Nc1ncc(-c2cccnc2)c2scc(-c3ccc4c(c3)CCN4C(=O)Cc3ccccc3)c12 [GSK683281] | 31% |
| c1ccc(Oc2ccc(Nc3ccnc4cc(-c5ccc(CNCCN6CCOCC6)o5)ccc34)cc2)nc1 [GW567145] | 0% |
| Cl.Cl.NCC(NCc1ccc(-c2ccnc3[nH]ccc23)s1)c1ccccc1 (stereo not drawn) [GSK1321565] | 4% |
| CCn1c(-c2nonc2N)nc2c(C#CC(C)(C)O)nc(OC[C@H](N)c3ccccc3)cc21 [GSK943949] | 11% |
| O=C(Nc1cccc(-c2nn3ncccc3c2-c2ccnc(Nc3ccccc3)n2)c1)c1c(F)cccc1F [GSK198271] | 0% |
| CCS(=O)(=O)c1ccc(OC)c(Nc2nccc(-c3c(-c4cccc(NC(=O)c5c(F)cccc5F)c4)nn4ncccc34)n2)c1 [GSK326180] | 0% |
| C[C@@H](Oc1cc(-n2cnc3cc(-c4ccnc(NCCS(C)(=O)=O)c4)ccc32)sc1C(N)=O)c1ccccc1Cl [GSK907232] | 66% |
| Oc1cc(Nc2ccnc3cc(I)ccc23)ccc1F [GW552771] | 23% |
| Nc1ncc(-c2ccc3nccc(-c4ccncc4)c3c2)cc1S(=O)(=O)N1CCOCC1 [GSK1627798] | 0% |
| Cl.Cl.NCC(C(=O)Nc1cc(Br)c(-c2ccnc3[nH]ccc23)s1)c1ccccc1 (stereo not drawn) [GSK1269851] | 30% |
| COc1ccc(Nc2nccc(N3CCC(NC(=O)Nc4cccc(OC)c4)C3)n2)cc1 (stereo not drawn) [GSK1379742] | 5% |
| Cc1cccc(NC(=O)Nc2ccc(Oc3ncnc4ccn(C)c34)cc2)c1 | 0% |
| O=C(Nc1ccccc1F)NC1CCN(c2ccnc(Nc3ccc(F)cc3)n2)CC1 [GSK1379800] | 0% |
| COc1cccc(C2=C(Nc3ccc(Cl)c(C(=O)O)c3)C(=O)NC2=O)c1 [SB-390769] | 8% |
| O=c1[nH]cc(-c2ccc(N3CCOCC3)cc2)c2sc(-c3cn[nH]c3)cc12 [GSK2276055] | 0% |
| COc1ccc(Nc2nccc(NCCNC(=O)c3cc4ccccc4s3)n2)cc1 [GSK1379896] | 0% |
| O=C(Nc1cccc(-c2nn3ccccc3c2-c2ccnc(Nc3cccc(C(F)(F)F)c3)n2)c1)c1c(F)cccc1F [GSK292658] | 0% |

| SMILES | %Inh |
| --- | --- |
| COc1cccc(-c2ccc3c(NC(=O)C4CC4)n[nH]c3n2)c1 [SB-710903] | 0% |
| Cc1cccc(Nc2nc(N[C@H]3CCNC3)ncc2C(N)=O)c1.Cl [GSK2197149] | 0% |
| Fc1ccc(-c2ncn(C3CCNCC3)c2-c2ccnc(Oc3ccc(-c4ccccc4)cc3)n2)cc1 [SB-245391] | 19% |
| O=C(NC1CCN(c2ccnc(Nc3ccc(F)cc3)n2)C1)c1cc2ccccc2s1 (stereo not drawn) [GSK1379716] | 0% |
| COc1cccc(C(=O)Nc2cccc(Oc3ccc4nc(NC(=O)C5CC5)cn4n3)c2)c1 | 22% |
| Cl.NC(=O)c1cccc(Nc2nccc(Nc3ccc(Oc4c(Cl)cccc4Cl)c(Cl)c3)n2)c1 [GW659009] | 0% |
| O=C(Nc1n[nH]c2cc(-c3ccoc3)ccc12)C1CC1 [SB-738481] | 0% |
| Cl.c1ccc(-c2ccc3c(Nc4ccc5[nH]ccc5c4)ccnc3c2)nc1 [GW440138] | 63% |
| COc1ccc(-c2coc3ccc(-c4nnc(SCc5ccc(OC)c(C(F)(F)F)c5)o4)cc23)cc1 | 0% |
| COc1cc2c(cc1OCCN1CCNCC1)ncc1c3ccc(C#N)cc3[nH]c21 | 0% |
| CN(c1ccc(NC(=O)Nc2cc(C(F)(F)F)ccc2F)cc1)c1ccnc(Nc2ccc(S(N)(=O)=O)cc2)n1 [GW809893] | 76% |
| Cn1cc(-c2ccc3c(c2)CCN3C(=O)Cc2cccc(F)c2)c2c(N)ncnc21 [GSK2603358] | 0% |
| CN(C)Cc1ccc(-c2ccc3c(Nc4ccc(Oc5ccccn5)cc4)ccnc3c2)o1 [GW567148] | 0% |
| c1ccc(-c2n[nH]cc2Nc2ccnc3ccccc23)nc1 [GW694077] | 0% |
| COc1ccc(CNC(=O)NC2CCN(c3ccnc(Nc4ccc(F)cc4)n3)CC2)cc1 [GSK1379788] | 0% |
| COc1cc(Nc2nccc(-c3c(-c4cccc(NC(=O)c5c(F)cccc5F)c4)nn4ncccc34)n2)cc(OC)c1OC [GSK327238] | 66% |
